# Results from PubChem BioAssay (EPA / NIEHS).
# Where “and” joins values, the source holds several entries; their conditions need not be identical. Identical values can stand only once. Some structures have more than one record in an assay (separate samples or runs), and their calls can disagree. Calls of active or inactive are those of the source. The calls were made as follows: active = hit-call score of the fitted dose curve at least 0.9, where 1 is the maximum; inactive = score below 0.9.
# Experiments:
# [1] = ATG_GLI_CIS: Attagene CIS-FACTORIAL HepG2 Assay for human Zinc Finger Protein GLI1 (AID 2282945); settings: HepG2, Attagene cis-factorial reporter mRNA, GLI element; actives raise or lower the signal
# In short: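 HepG2 cells transiently transfected with cis-promoter multiplexed reporter units report endogenous transcription factor activity. After 24 h chemical exposure, reporter mRNA was quantified by RT-PCR, 6-FAM labelling, HpaI digestion and capillary electrophoresis, with bidirectional fitting against DMSO.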
# [2] = ATG_GRE_CIS: Attagene CIS-FACTORIAL HepG2 Assay for human Glucocorticoid Response Elements (GRE) (AID 2282947); settings: HepG2 GRE cis-reporter, Attagene multiplex mRNA; actives raise or lower the signal
# In short: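 HepG2 cells transiently transfected with multiple cis-promoter reporter units measure endogenous TF activity; 24 h compound exposure. Reporter mRNA quantified by RT-PCR, FAM labelling, HpaI digestion and capillary electrophoresis; bidirectional fit vs DMSO baseline.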
# [3] = ATG_ISRE_CIS: Attagene CIS-FACTORIAL HepG2 Assay for human Interferon Regulatory Factor 1 (IRF1) binding to an Interferon-Stimulated Response Element (ISRE) (AID 2282948); settings: HepG2 ISRE cis-reporter (Attagene), mRNA transcription readout; actives raise or lower the signal
# In short: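 Transfected HepG2 (multiple reporter transcription units, cis elements) dosed 24 h. RNA → oligo(dT) RT → PCR → 6-FAM primer extension → HpaI → CE. DMSO = negative control/baseline.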
# [4] = ATG_M_32_CIS: Attagene CIS-FACTORIAL HepG2 Assay for M32 Transcription Factor (Internal Marker) (AID 2282949); settings: HepG2 Attagene cis-factorial M32 reporter, mRNA; actives raise or lower the signal;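 also: background control marker of the multiplexed CIS panel rather than a real target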
# In short: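 Internal background marker read-out: RT-PCR/capillary electrophoresis fluorescence of reporter transcripts from transiently transfected HepG2 cells after 24 h chemical exposure. Activity fitted bidirectionally relative to DMSO negative control.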
# [5] = ATG_M_06_CIS: Attagene CIS-FACTORIAL HepG2 Assay for M06 Transcription Factor (Internal Marker) (AID 2282950); settings: HepG2 Attagene CIS-FACTORIAL M06 internal marker reporter; actives raise or lower the signal
# In short: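 Terse: HepG2, transient MRTU transfection (FuGene 6), 24 h dosing; total RNA, oligo(dT) RT, PCR, FAM label, HpaI cut, capillary electrophoresis; bidirectional fit vs DMSO baseline; background-control endpoint.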
# [6] = biological target: Hypoxia-inducible factor 1-alpha (Homo sapiens) (UniProt Q16665); experiment: ATG_HIF1a_CIS: Attagene CIS-FACTORIAL HepG2 Assay for human Hypoxia Inducible Factor 1 (HIF1A) (AID 2282951); settings: HepG2 Attagene cis-factorial HIF1a reporter transcription; actives raise or lower the signal
# In short: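 Endogenous-TF cis reporter readout, human HepG2 cells, 24 h incubation; mRNA detected via RT-PCR and capillary electrophoresis fluorescence; DMSO-normalised bidirectional fitting.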
# [7] = biological target: Hepatocyte nuclear factor 6 (Homo sapiens) (UniProt Q9UBC0); experiment: ATG_HNF6_CIS: Attagene CIS-FACTORIAL HepG2 Assay for human Hepatocyte Nuclear Factor 6 (HNF6) (AID 2282952); settings: HepG2 Attagene cis-factorial HNF6 reporter transcription; actives raise or lower the signal
# In short: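 HepG2 cells transiently transfected with cis-element-driven multiplexed reporter units measuring endogenous transcription factor activity. After 24 h exposure, reporter mRNA quantified by RT-PCR, FAM-labelled fragments and capillary electrophoresis; bidirectional fitting versus DMSO.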
# [8] = biological target: Heat shock factor protein 1 (Homo sapiens) (UniProt Q00613); experiment: ATG_HSE_CIS: Attagene CIS-FACTORIAL HepG2 Assay for human Heat Shock Transcription Factor 1 (HSE) (AID 2282953); settings: HepG2 HSE cis-reporter, Attagene RNA transcription; actives raise or lower the signal
# In short: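 Read-out: fluorescence of reporter-specific RT-PCR fragments separated by capillary electrophoresis. HepG2 carrying transfected cis-element reporter units; 24 h dosing; activity fitted in both directions relative to DMSO baseline.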
# [9] = ATG_MRE_CIS: Attagene CIS-FACTORIAL HepG2 Assay for human Metal Responsive Element (MRE) (AID 2282954); settings: HepG2 MRE cis-reporter transcription, Attagene multiplex; actives raise or lower the signal
# In short: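 HepG2 cells transiently transfected with multiple cis-element reporter units measure endogenous MTF1-driven transcription. After 24 h compound exposure, reporter mRNA is quantified by RT-PCR with 6-FAM labelling, HpaI digestion and capillary electrophoresis; bidirectional fits versus DMSO.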
# [10] = ATG_PBREM_CIS: Attagene CIS-FACTORIAL HepG2 Assay for human Phenobarbital-responsive Enhancer Module (PBREM) (AID 2282955); settings: HepG2 PBREM cis-reporter, Attagene multiplexed transcription; actives raise or lower the signal
# In short: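 Readout: reporter mRNA, fluorescent RT-PCR fragments separated by capillary electrophoresis. System: HepG2 transiently transfected with cis-regulated reporter units. Exposure: 24 h. Analysis: bidirectional, DMSO baseline.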
# [11] = biological target: Paired box protein Pax-6 (Homo sapiens) (UniProt P26367); experiment: ATG_Pax6_CIS: Attagene CIS-FACTORIAL HepG2 Assay for human Paired Box 6 (PAX6) (AID 2282956); settings: HepG2 CIS-FACTORIAL PAX6 reporter transcription, RNA readout; actives raise or lower the signal
# In short: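 Transient MRTU transfection of HepG2 → compound exposure 24 h → TriZol RNA, oligo(dT) RT → PCR, 6-FAM primer extension, HpaI cut → capillary electrophoresis; activity fitted both directions against DMSO.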
# [12] = ATG_PXRE_CIS: Attagene CIS-FACTORIAL HepG2 Assay for human Pregnane X Receptor Element (PXRE) (AID 2282957); settings: HepG2 Attagene CIS-FACTORIAL PXRE reporter, mRNA; actives raise or lower the signal
# In short: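 HepG2 cells transiently transfected with cis-element-driven multiplexed reporter units; after 24 h chemical exposure, reporter mRNA measured by RT-PCR, 6-FAM labelling, HpaI digestion and capillary electrophoresis. Bidirectional fitting relative to DMSO.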
# [13] = ATG_PPRE_CIS: Attagene CIS-FACTORIAL HepG2 Assay for human Peroxisome Proliferator-activated Response Element (PPRE) (AID 2282958); settings: HepG2 PPRE cis-element reporter, Attagene transcription factor profiling; actives raise or lower the signal
# In short: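 After human HepG2 hepatoma cells were transiently transfected with cis-promoter reporter constructs, they were exposed to test chemicals for 24 hours. Reporter RNA was then reverse-transcribed, PCR-amplified, FAM-labeled, HpaI-digested and quantified by capillary electrophoresis.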
# [14] = ATG_Sox_CIS: Attagene CIS-FACTORIAL HepG2 Assay for human SRY-box transcription factor (SOX) (AID 2282960); settings: HepG2 Attagene cis-factorial SOX reporter, mRNA; actives raise or lower the signal
# In short: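 Using transiently transfected HepG2 cells, reporter transcription driven by cis elements was assessed 24 h after dosing. Signal was fluorescence of capillary-separated RT-PCR products, with DMSO defining baseline activity.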
# [15] = biological target: Transcription factor Sp1 (Homo sapiens) (UniProt P08047); experiment: ATG_Sp1_CIS: Attagene CIS-FACTORIAL HepG2 Assay for human Specificity Protein 1 (Sp1) (AID 2282961); settings: HepG2 Sp1 cis-reporter transcription, actives raise or lower the signal
# In short: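 After transient transfection of HepG2 cells with cis-promoter reporter units and 24 h chemical treatment, reporter transcripts were quantified by RT-PCR and capillary electrophoresis fluorescence. Gain- and loss-of-signal fitted against DMSO.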
# [16] = ATG_SREBP_CIS: Attagene CIS-FACTORIAL HepG2 Assay for human Sterol Regulatory Element Binding (SREBP) (AID 2282962); settings: HepG2 Attagene cis-factorial SREBP reporter, mRNA; actives raise or lower the signal
# In short: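 Transfected HepG2 (cis-regulated reporter library, endogenous TFs) → compound 24 h → total RNA → oligo(dT) RT → reporter-specific PCR → FAM primer extension, HpaI cut → CE fluorescence. Fit bidirectional vs DMSO.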
# [17] = biological target: Signal transducer and activator of transcription 3 (Homo sapiens) (UniProt P40763); experiment: ATG_STAT3_CIS: Attagene CIS-FACTORIAL HepG2 Assay for human Signal Transducer and Activator of Transcription 3 (STAT3) (AID 2282963); settings: HepG2, Attagene cis-factorial STAT3 reporter transcription; actives raise or lower the signal
# In short: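 HepG2 cells transiently transfected with cis-element-driven multiple reporter transcription units; after 24 h chemical exposure, reporter mRNA measured by RT-PCR, 6-FAM primer-extension labelling, HpaI digestion and capillary electrophoresis. Bidirectional fitting versus DMSO baseline.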
# [18] = ATG_TA_CIS: Attagene CIS-FACTORIAL HepG2 Assay for human TA Basal Promoter (AID 2282964); settings: HepG2 Attagene CIS-factorial TA basal promoter reporter; actives raise or lower the signal
# In short: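 Transfected HepG2, 24 h compound exposure; RNA → RT-PCR → FAM primer extension → HpaI cut → CE fluorescence. Gain/loss-of-signal fitted against DMSO negative control. Background-control readout.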
# [19] = ATG_TCF_b_cat_CIS: Attagene CIS-FACTORIAL HepG2 Assay for human T-Cell-Factor with beta-catenin (TCF/b-cat) (AID 2282965); settings: HepG2 TCF/beta-catenin cis-reporter transcription, actives raise or lower the signal
# In short: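 HepG2 cells transiently transfected with multiple cis-promoter-regulated reporter transcription units, so endogenous transcription factor activity is measured. Reporter mRNA read 24 hours after dosing by RT-PCR, fluorescent labelling and capillary electrophoresis; bidirectional fitting against DMSO.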
# [20] = ATG_RORE_CIS: Attagene CIS-FACTORIAL HepG2 Assay for human RAR-related Orphan Receptor Element (RORE) (AID 2282959); settings: HepG2 Attagene cis-factorial RORE reporter, mRNA; actives raise or lower the signal
# In short: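 Measured here: transcript induction of a cis-regulated reporter in HepG2 cells transiently transfected via FuGene 6. After 24 h, RNA was processed by RT-PCR and fluorescent capillary electrophoresis; DMSO defined baseline activity.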
# Sequence of Transcription factor Sp1 (Homo sapiens) (P08047 whole entry, looked up): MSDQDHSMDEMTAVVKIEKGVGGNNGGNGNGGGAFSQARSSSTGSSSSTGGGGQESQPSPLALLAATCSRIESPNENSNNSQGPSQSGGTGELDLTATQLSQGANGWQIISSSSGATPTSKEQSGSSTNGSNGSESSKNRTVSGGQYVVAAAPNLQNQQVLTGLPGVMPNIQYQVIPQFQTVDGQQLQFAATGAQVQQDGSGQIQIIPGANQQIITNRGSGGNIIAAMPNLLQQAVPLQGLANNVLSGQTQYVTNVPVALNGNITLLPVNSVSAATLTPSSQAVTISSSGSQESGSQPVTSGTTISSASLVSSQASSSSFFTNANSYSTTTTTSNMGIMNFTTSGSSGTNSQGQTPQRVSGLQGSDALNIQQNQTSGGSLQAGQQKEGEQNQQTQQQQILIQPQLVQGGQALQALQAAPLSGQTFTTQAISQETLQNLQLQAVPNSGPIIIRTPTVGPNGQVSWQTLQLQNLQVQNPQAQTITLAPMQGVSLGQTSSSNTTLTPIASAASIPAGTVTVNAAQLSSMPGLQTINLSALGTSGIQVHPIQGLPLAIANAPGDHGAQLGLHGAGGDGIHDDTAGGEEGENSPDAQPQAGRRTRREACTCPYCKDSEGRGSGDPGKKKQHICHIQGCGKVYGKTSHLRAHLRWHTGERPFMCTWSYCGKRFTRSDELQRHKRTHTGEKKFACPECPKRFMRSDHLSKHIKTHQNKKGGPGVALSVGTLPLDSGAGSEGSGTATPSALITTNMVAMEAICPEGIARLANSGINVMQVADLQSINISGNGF
# Sequence of Signal transducer and activator of transcription 3 (Homo sapiens) (P40763 whole entry, looked up): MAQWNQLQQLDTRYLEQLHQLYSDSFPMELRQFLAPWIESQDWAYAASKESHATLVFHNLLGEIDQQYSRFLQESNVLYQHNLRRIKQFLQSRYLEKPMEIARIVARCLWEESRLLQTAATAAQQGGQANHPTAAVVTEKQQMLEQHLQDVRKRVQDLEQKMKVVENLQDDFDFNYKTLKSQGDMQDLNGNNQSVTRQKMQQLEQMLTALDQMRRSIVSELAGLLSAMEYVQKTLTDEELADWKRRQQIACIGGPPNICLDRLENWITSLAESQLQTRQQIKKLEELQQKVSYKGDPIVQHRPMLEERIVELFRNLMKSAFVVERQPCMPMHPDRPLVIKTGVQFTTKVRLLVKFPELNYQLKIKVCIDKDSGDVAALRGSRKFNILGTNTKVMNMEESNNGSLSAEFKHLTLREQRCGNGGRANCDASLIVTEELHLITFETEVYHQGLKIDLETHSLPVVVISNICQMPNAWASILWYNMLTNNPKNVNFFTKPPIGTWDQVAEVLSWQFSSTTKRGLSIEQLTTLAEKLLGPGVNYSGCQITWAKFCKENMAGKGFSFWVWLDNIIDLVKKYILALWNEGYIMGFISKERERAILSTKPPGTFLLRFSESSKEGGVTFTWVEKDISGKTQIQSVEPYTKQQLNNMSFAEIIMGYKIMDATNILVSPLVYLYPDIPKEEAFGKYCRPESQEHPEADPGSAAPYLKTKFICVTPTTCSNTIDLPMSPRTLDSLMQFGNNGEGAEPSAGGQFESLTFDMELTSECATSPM
# Sequence of Hepatocyte nuclear factor 6 (Homo sapiens) (Q9UBC0 whole entry, looked up, the tested form may be a part): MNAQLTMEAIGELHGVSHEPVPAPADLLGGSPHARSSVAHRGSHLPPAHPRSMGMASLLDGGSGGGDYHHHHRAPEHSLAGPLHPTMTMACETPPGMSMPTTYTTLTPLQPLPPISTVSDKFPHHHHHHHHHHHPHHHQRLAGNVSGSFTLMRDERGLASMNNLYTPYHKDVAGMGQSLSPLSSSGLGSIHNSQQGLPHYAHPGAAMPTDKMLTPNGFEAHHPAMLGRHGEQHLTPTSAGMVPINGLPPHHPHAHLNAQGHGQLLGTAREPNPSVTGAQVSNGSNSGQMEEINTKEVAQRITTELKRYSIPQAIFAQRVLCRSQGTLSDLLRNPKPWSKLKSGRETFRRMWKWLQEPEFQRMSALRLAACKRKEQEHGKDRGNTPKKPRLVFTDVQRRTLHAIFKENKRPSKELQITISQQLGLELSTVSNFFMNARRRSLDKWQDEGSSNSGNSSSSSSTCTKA
# Sequence of Heat shock factor protein 1 (Homo sapiens) (Q00613 whole entry, looked up, the tested form may be a part): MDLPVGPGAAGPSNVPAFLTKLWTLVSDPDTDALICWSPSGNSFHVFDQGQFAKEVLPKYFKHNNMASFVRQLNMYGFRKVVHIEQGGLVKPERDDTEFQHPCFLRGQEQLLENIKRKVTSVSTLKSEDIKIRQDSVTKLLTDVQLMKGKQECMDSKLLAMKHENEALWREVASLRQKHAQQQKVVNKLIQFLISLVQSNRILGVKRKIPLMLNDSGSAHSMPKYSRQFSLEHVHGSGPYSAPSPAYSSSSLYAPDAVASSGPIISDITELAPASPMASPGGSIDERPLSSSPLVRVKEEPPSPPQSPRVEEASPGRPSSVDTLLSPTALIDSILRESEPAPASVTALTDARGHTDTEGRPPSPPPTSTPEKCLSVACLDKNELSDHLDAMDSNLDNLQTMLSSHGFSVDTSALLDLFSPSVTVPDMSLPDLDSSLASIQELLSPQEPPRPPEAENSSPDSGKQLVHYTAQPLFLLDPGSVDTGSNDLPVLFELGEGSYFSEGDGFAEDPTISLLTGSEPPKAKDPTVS
# Sequence of Hypoxia-inducible factor 1-alpha (Homo sapiens) (Q16665 whole entry, looked up): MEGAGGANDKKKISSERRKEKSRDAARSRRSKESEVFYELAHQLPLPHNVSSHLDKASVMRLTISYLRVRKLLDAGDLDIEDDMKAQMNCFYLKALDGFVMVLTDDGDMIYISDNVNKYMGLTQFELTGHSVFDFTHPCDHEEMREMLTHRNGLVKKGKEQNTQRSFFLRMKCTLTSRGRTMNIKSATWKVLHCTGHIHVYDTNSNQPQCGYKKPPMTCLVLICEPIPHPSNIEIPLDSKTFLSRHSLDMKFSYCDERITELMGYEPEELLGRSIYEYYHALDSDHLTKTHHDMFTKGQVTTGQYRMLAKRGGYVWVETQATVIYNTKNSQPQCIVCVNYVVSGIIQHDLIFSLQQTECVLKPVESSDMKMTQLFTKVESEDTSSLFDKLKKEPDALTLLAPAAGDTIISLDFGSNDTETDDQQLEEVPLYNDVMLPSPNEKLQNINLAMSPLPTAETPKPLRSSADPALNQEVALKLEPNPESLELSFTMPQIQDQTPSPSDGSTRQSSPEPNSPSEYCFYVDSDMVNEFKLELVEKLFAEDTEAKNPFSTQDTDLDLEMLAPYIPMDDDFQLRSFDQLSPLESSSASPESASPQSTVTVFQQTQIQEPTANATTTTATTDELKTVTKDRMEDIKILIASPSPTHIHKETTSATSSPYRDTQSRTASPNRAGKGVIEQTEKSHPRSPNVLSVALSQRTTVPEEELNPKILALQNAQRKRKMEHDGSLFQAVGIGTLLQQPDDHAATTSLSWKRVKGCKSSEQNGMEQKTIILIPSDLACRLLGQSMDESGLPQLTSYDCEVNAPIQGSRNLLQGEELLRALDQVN
# Sequence of Paired box protein Pax-6 (Homo sapiens) (P26367 whole entry, looked up): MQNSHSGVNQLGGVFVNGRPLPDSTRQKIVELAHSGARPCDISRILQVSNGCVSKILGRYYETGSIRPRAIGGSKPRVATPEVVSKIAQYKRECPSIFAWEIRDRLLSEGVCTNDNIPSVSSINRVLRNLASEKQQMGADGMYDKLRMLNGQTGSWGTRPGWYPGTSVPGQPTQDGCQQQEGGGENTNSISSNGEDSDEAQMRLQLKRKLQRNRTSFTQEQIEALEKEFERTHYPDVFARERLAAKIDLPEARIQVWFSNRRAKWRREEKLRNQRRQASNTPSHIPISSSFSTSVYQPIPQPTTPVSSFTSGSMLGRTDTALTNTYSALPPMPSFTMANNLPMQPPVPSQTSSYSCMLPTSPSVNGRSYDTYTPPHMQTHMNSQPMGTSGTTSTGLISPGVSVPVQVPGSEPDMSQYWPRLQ
compound,measurement,setting,value
Oc1ccc(Cl)cc1Cc1ccccc1,AC50,[1],16.4 µM (active)
same,outcome,[1],inactive
same,outcome,[2],inactive
same,outcome,[3],inactive
same,outcome,[4],inactive
same,outcome,[5],inactive
same,outcome,[6],inactive
same,outcome,[7],inactive
same,AC50,[8],17.3 µM (active)
same,outcome,[8],inactive
same,AC50,[9],16 µM (active)
same,outcome,[9],inactive
same,AC50,[10],13.6 µM (active)
same,outcome,[10],inactive
same,AC50,[11],8.56 µM (active)
same,outcome,[11],inactive
same,outcome,[12],inactive
same,AC50,[13],9.13 µM (active) [middle of 6 runs]
same,outcome,[13],inactive
same,AC50,[14],8.2 µM (active)
same,outcome,[14],inactive
same,AC50,[15],13.4 µM (active)
same,outcome,[15],inactive
same,AC50,[16],7.03 µM (active) and 6.32 µM (active)
same,outcome,[16],inactive
same,outcome,[17],inactive
same,AC50,[18],17.5 µM (active)
same,outcome,[18],inactive
same,AC50,[19],16.4 µM (active)
same,outcome,[19],inactive
CC1(C)C(C=C(Cl)Cl)C1C(=O)OC(C#N)c1ccc(F)c(Oc2ccccc2)c1 (stereo not given),outcome,[1],inactive
same,outcome,[2],inactive
same,outcome,[3],inactive
same,outcome,[4],inactive
same,outcome,[5],inactive
same,outcome,[6],inactive
same,outcome,[7],inactive
same,outcome,[8],inactive
same,outcome,[9],inactive
same,outcome,[10],inactive
same,outcome,[11],inactive
same,AC50,[12],2.93 µM (active)
same,AC50,[13],8.12 µM (active)
same,outcome,[20],inactive
same,outcome,[14],inactive
same,outcome,[15],inactive
same,outcome,[16],inactive
same,outcome,[17],inactive
same,outcome,[18],inactive
same,outcome,[19],inactive
